Measurements reported in the supplement of paper PMC6555819.

Columns and labels:
Assay in all cases: PBM binding z-score (relative to random genomic background probes); higher = stronger binding; sequences stand for … in GC…GCGATTGACAGCGTAGAATGAAGG
[1] = tested on: FXR:RXRa (NR concentration 270 nM, RXRa partner concentration 90 nM)
Summary of the method: (§1)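 Binding z-scores take random background probes as their reference. They come from custom Agilent 4×180K protein-binding microarrays incubated 1 h with ligand-free nuclear receptor dimers, with antibodies against each partner (one per run) detecting binding. Scanned fluorescence was regression-normalized.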

[2] = tested on: LXRa:RXRa (NR concentration 270 nM, RXRa partner concentration 90 nM)
Summary of the method: as §1

[3] = tested on: LXRa homodimer (NR concentration 270 nM)
Summary of the method: as §1

[4] = tested on: LXRb:RXRa (NR concentration 270 nM, RXRa partner concentration 90 nM)
Summary of the method: as §1

[5] = tested on: LXRb homodimer (NR concentration 270 nM)
Summary of the method: as §1

[6] = tested on: PPARa:RXRa (NR concentration 270 nM, RXRa partner concentration 90 nM)
Summary of the method: as §1

[7] = tested on: PPARg:RXRa (NR concentration 180 nM, RXRa partner concentration 90 nM)
Summary of the method: as §1

[8] = tested on: PPARg:RXRa 270nM:90nM, anti-RXR (NR concentration 270 nM, RXRa partner concentration 90 nM)
Summary of the method: as §1

[9] = tested on: PPARg:RXRa 30nM:10nM, anti-RXR (NR concentration 30 nM, RXRa partner concentration 10 nM)
Summary of the method: as §1

[10] = tested on: PPARg:RXRa 90nM:30nM, anti-RXR (NR concentration 90 nM, RXRa partner concentration 30 nM)
Summary of the method: as §1

[11] = tested on: PPARg:RXRa DBDmut IVT, anti-RXR (DBD mutation: RXRa K156A/R161A, NR concentration 270 nM, RXRa partner concentration 90 nM)
Summary of the method: as §1

[12] = tested on: PPARg:RXRa IVT, anti-PPARg (NR concentration 270 nM, RXRa partner concentration 90 nM)
Summary of the method: as §1

[13] = tested on: PPARg DBDmut:RXRa IVT, anti-PPARg (DBD mutation: PPARg1 K132A/R137A, NR concentration 270 nM, RXRa partner concentration 90 nM)
Summary of the method: as §1

[14] = tested on: PPARg DBDmut IVT, anti-PPARg (DBD mutation: PPARg1 K132A/R137A, NR concentration 270 nM)
Summary of the method: as §1

[15] = tested on: PPARg homodimer (NR concentration 180 nM)
Summary of the method: as §1

[16] = tested on: PXR:RXRa (NR concentration 270 nM, RXRa partner concentration 90 nM)
Summary of the method: as §1

[17] = tested on: PXR homodimer (NR concentration 270 nM)
Summary of the method: as §1

[18] = tested on: RARa:RXR (NR concentration 270 nM, RXRa partner concentration 90 nM)
Summary of the method: as §1

[19] = tested on: RARa homodimer (NR concentration 270 nM)
Summary of the method: as §1

[20] = tested on: RARb:RXRa (NR concentration 270 nM, RXRa partner concentration 90 nM)
Summary of the method: as §1

Sequence | PBM binding z-score [1] | PBM binding z-score [2] | PBM binding z-score [3] | PBM binding z-score [4] | PBM binding z-score [5] | PBM binding z-score [6] | PBM binding z-score [7] | PBM binding z-score [8] | PBM binding z-score [9] | PBM binding z-score [10] | PBM binding z-score [11] | PBM binding z-score [12] | PBM binding z-score [13] | PBM binding z-score [14] | PBM binding z-score [15] | PBM binding z-score [16] | PBM binding z-score [17] | PBM binding z-score [18] | PBM binding z-score [19] | PBM binding z-score [20]
TAGCCTAGGTCAGATCGGCCCAGTATACGCTATA | 1.44 | 1.09 | -0.637 | 0.955 | -0.183 | 1.87 | 1.07 | 0.986 | -0.286 | 0.142 | 0.85 | 1.85 | -0.244 | -1.36 | -0.0384 | 0.228 | -0.754 | 0.84 | -0.69 | 2.95
TAGCCTAGGTCATGCGGGCCAGTGTAGTGTCGGC | 3.71 | 2.88 | -0.0482 | 1.38 | -0.348 | 3.17 | 1.5 | 2.27 | -0.122 | 1.26 | 1.76 | 2.75 | -0.395 | -0.723 | 0.153 | 1.23 | -0.733 | 1.69 | -1.29 | 3.72
TTACCAAGCTGAAAGGTCGTTGATGCACGCCTTG | 0.616 | 0.94 | -0.316 | 1.04 | -1.11 | 2.08 | 1.29 | 3.29 | 1.06 | 2.53 | -0.529 | 0.156 | -0.407 | -0.623 | 0.193 | 1.72 | -0.0821 | 1.66 | -0.928 | 1.36
ACTAGCACGCCAAGGGTCACTCAAGATTAGTCCG | 2.79 | 3.15 | 0.382 | 3.1 | -0.324 | 3.64 | 2.48 | 3.7 | 1.47 | 3.3 | 0.189 | 1.26 | -0.247 | -0.0799 | 2.55 | 3.56 | 0.0958 | 4.5 | 1.53 | 3.58
TCTAGTTGGTCACTGAGGTCACACACGACGGGTA | 4.03 | 3.64 | 2.55 | 3.59 | 0.98 | 4.32 | 3.24 | 3.98 | 3.27 | 3.68 | 2.68 | 4.25 | 2.09 | 2.11 | 4.13 | 4.97 | 2.81 | 5.06 | 2.05 | 4
CCTACTGGGCCAAGGTGATTGATCAGTCAAAGCA | -0.711 | -0.732 | -0.784 | -0.722 | -1.14 | 0.274 | 1.29 | 2.08 | 0.0836 | 1.45 | 3.98 | 3.6 | -0.461 | -1.01 | -0.0957 | -0.771 | -0.714 | -0.606 | -1.01 | 0.182
TGAATGAGGTTAAAAGATCAGGGAACGTTGCAAA | 2.41 | 2.05 | -0.107 | 1.55 | -0.114 | 3.8 | 2.57 | 3.45 | 1.49 | 2.53 | 1.14 | 2.17 | 0.743 | 0.45 | 0.137 | 1.26 | 0.0168 | 2.04 | 0.336 | 1.72
CCTAGTTGGTAAAGGTCACACACGCTATAGGTAC | 6.25 | 5.71 | 4.56 | 5.64 | 2.13 | 5.93 | 5.47 | 6.3 | 4 | 5.63 | 1.96 | 4.31 | 1.8 | 2.57 | 5.56 | 5.79 | 2.18 | 6.31 | 3.99 | 5.22
CGATCTAGGTCATCCAGGACAGTGAATACATTGA | 4.46 | 2.5 | 0.582 | 2.09 | 0.272 | 4.82 | 7.36 | 6.3 | 3.7 | 5.8 | 7.91 | 8.21 | 6.15 | 1.47 | 2.27 | 2.13 | 1.59 | 2.41 | 0.582 | 3.89
ATCTCTAGCTAAAAGTTCAGTGAATCCCGAGGAT | 0.149 | 0.948 | 1.36 | 0.693 | 0.99 | 0.474 | 0.264 | 1.29 | 0.52 | 0.949 | -0.639 | -0.151 | 0.697 | 1.23 | 0.702 | 1.3 | 1.49 | 0.379 | 0.986 | 2.17
CCTGACGGGTCACTGACAGGTTATAGCATTTGGA | 4.19 | 3.46 | 0.214 | 2.64 | -0.319 | 4.19 | 2.56 | 2.71 | 0.481 | 1.8 | 1.12 | 1.82 | 0.147 | -0.292 | 3.03 | 3.08 | -0.179 | 4.01 | 0.536 | 3.69
TCTCGGAGGACACGAAGGTCAGAGCCTTCCAGAG | 1.54 | 1.56 | -0.0178 | 1.35 | -0.905 | 2.1 | 0.565 | 1.76 | 2.02 | 1.7 | 1.3 | 0.917 | -1.24 | -1.76 | 1.08 | 2.11 | 0.864 | 2.36 | 0.0341 | 3.33
ATCGAAAGGTCGAGATGAGTATAGAGAAAGGGAA | 3.74 | 3.2 | 0.146 | 2.54 | 0.748 | 4.2 | 2.56 | 2.97 | 0.989 | 2 | -0.278 | 1.33 | 1.47 | 1.2 | 1.05 | 2.02 | 0.117 | 2.52 | 0.436 | 3.66
AGAATGAGGTTATACGTAGATCAGGTAAGAAAGT | 2.3 | 2.13 | 0.183 | 1.72 | -0.0403 | 3.17 | 2.14 | 2.25 | 0.708 | 1.53 | 4.3 | 2.28 | 1.26 | 0.947 | 0.811 | 1.23 | 0.571 | 2 | 0.262 | 1.52
